# The supplement of paper PMC4466140
# B1: unnamed (peptide)
# chain: YRRKSIPFAPHQITA
# Molecular target: AgAbp1
# Assay: SPOT peptide array binding signal intensity (averaged, normalized) (arbitrary units (background-subtracted, floor 0; scale differs between SH3 domains)); higher = stronger binding of the SH3 domain to the peptide
# Protocol: (§1)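 GST-tagged SH3 domains from S. cerevisiae (Sc), A. gossypii (Ag), C. albicans (Ca) and S. pombe (Sp) were incubated at 10 ug/ml overnight at 4 C on cellulose SPOT membranes carrying 292 synthetic 15-mer peptides mined from the S. cerevisiae proteome (cysteines replaced by serines). Binding was detected with anti-GST antibody, HRP secondary and chemiluminescence, quantified with Genespotter, and reported as normalized spot intensities averaged over biological replicates.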
row,Binder,SPOT peptide array binding signal intensity
1,B1,34

# Molecular target: AgBbc1
# Assay: as above
# Protocol: as §1
row,Binder,SPOT peptide array binding signal intensity
1,B1,11.5

# Molecular target: AgBem1-D1
# Assay: as above
# Protocol: as §1
row,Binder,SPOT peptide array binding signal intensity
1,B1,21.5

# Molecular target: AgBzz1-D1
# Assay: as above
# Protocol: as §1
row,Binder,SPOT peptide array binding signal intensity
1,B1,99.5

# Molecular target: AgBzz1-D2
# Assay: as above
# Protocol: as §1
row,Binder,SPOT peptide array binding signal intensity
1,B1,34

# Molecular target: AgCyk3
# Assay: as above
# Protocol: as §1
row,Binder,SPOT peptide array binding signal intensity
1,B1,1

# Molecular target: AgFus1
# Assay: as above
# Protocol: as §1
row,Binder,SPOT peptide array binding signal intensity
1,B1,131

# Molecular target: AgHof1
# Assay: as above
# Protocol: as §1
row,Binder,SPOT peptide array binding signal intensity
1,B1,5.5

# Molecular target: AgHse1
# Assay: as above
# Protocol: as §1
row,Binder,SPOT peptide array binding signal intensity
1,B1,162

# Molecular target: AgLsb1
# Assay: as above
# Protocol: as §1
row,Binder,SPOT peptide array binding signal intensity
1,B1,25.8

# Molecular target: AgLsb4
# Assay: as above
# Protocol: as §1
row,Binder,SPOT peptide array binding signal intensity
1,B1,24

# Molecular target: AgMyo5
# Assay: as above
# Protocol: as §1
row,Binder,SPOT peptide array binding signal intensity
1,B1,≤ 0

# Molecular target: AgNbp2
# Assay: as above
# Protocol: as §1
row,Binder,SPOT peptide array binding signal intensity
1,B1,62.5

# Molecular target: AgRvs167
# Assay: as above
# Protocol: as §1
row,Binder,SPOT peptide array binding signal intensity
1,B1,3.67

# Molecular target: AgSho1
# Assay: as above
# Protocol: as §1
row,Binder,SPOT peptide array binding signal intensity
1,B1,16.5

# Molecular target: AgSla1-D1-D2
# Assay: as above
# Protocol: as §1
row,Binder,SPOT peptide array binding signal intensity
1,B1,39

# Molecular target: AgSla1-D3
# Assay: as above
# Protocol: as §1
row,Binder,SPOT peptide array binding signal intensity
1,B1,2.5

# Molecular target: CaAbp1-D1
# Assay: as above
# Protocol: as §1
row,Binder,SPOT peptide array binding signal intensity
1,B1,187

# Molecular target: CaAbp1-D2
# Assay: as above
# Protocol: as §1
row,Binder,SPOT peptide array binding signal intensity
1,B1,116

# Molecular target: CaBbc1
# Assay: as above
# Protocol: as §1
row,Binder,SPOT peptide array binding signal intensity
1,B1,41.5

# Molecular target: CaBem1-D1
# Assay: as above
# Protocol: as §1
row,Binder,SPOT peptide array binding signal intensity
1,B1,24

# Molecular target: CaBzz1-D1
# Assay: as above
# Protocol: as §1
row,Binder,SPOT peptide array binding signal intensity
1,B1,182

# Molecular target: CaBzz1-D2
# Assay: as above
# Protocol: as §1
row,Binder,SPOT peptide array binding signal intensity
1,B1,148

# Molecular target: CaCyk3
# Assay: as above
# Protocol: as §1
row,Binder,SPOT peptide array binding signal intensity
1,B1,6

# Molecular target: CaFus1
# Assay: as above
# Protocol: as §1
row,Binder,SPOT peptide array binding signal intensity
1,B1,159

# Molecular target: CaHof1
# Assay: as above
# Protocol: as §1
row,Binder,SPOT peptide array binding signal intensity
1,B1,2

# Molecular target: CaHse1
# Assay: as above
# Protocol: as §1
row,Binder,SPOT peptide array binding signal intensity
1,B1,16.8

# Molecular target: CaLsb1
# Assay: as above
# Protocol: as §1
row,Binder,SPOT peptide array binding signal intensity
1,B1,3

# Molecular target: CaLsb4
# Assay: as above
# Protocol: as §1
row,Binder,SPOT peptide array binding signal intensity
1,B1,13

# Molecular target: CaMyo5
# Assay: as above
# Protocol: as §1
row,Binder,SPOT peptide array binding signal intensity
1,B1,0.5

# Molecular target: CaNbp2
# Assay: as above
# Protocol: as §1
row,Binder,SPOT peptide array binding signal intensity
1,B1,161

# Molecular target: CaRvs167
# Assay: as above
# Protocol: as §1
row,Binder,SPOT peptide array binding signal intensity
1,B1,15.7

# Molecular target: CaRvs167-3
# Assay: as above
# Protocol: as §1
row,Binder,SPOT peptide array binding signal intensity
1,B1,18.5

# Molecular target: CaSho1
# Assay: as above
# Protocol: as §1
row,Binder,SPOT peptide array binding signal intensity
1,B1,70

# Molecular target: CaSla1-D1-D2
# Assay: as above
# Protocol: as §1
row,Binder,SPOT peptide array binding signal intensity
1,B1,118

# Molecular target: CaSla1-D3
# Assay: as above
# Protocol: as §1
row,Binder,SPOT peptide array binding signal intensity
1,B1,2.5

# Molecular target: ScAbp1
# Assay: as above
# Protocol: as §1
row,Binder,SPOT peptide array binding signal intensity
1,B1,53
